Measurements from PubChem BioAssay AID1362 (SRMLSC, 2008).
In all, about 190,000 compounds went through this assay and about 4,000 (2.1%) were called active. No stated cut-off is given here; in the data, active means inhibition above about 58%; inactive means the rest, inconclusive results apart; tested in S. cerevisiae. Only a selection was taken, and actives are over-represented in it overall.

Assay: growth inhibition of WT strain, primary screen, mitochondrial fusion inhibitor project, WT and mutant strains, chemical genetic (AID 1362)
Conditions: mitochondrial fusion phenotypic screen, at 10 µM
[1] = WT strain, growth inhibition, stronger effect = higher value

Compound | inhibition [1] | inhibition (mutant strain inhibition)
Cc1cc(C)n(-c2nc(SCC(=O)N3CCCC3)c3c4c(sc3n2)CCCC4)n1 | 62% (active) | 38.4%
C=CCN(CC=C)CCOc1ccccc1[N+](=O)[O-] | 1.42% (inactive) | 1.87%
O=C(O)CCC(=O)N(Cc1ccco1)c1nc(-c2ccccc2)cs1 | -21.3% (inactive) | 4.1%
Oc1cccc(C2c3[nH]c4ccccc4c3CCN2Cc2cnn(-c3ccccc3)c2)c1 (stereo not drawn) | 59.9% (active) | -4%
O=S(=O)(NCCOc1cccc2cccnc12)c1ccc(F)cc1 | 0.13% (inactive) | 5.48%
CSc1ccccc1NC(=O)CN(C)CC(=O)Nc1cccc(Br)c1 | 21.6% (inactive) | -2.69%
CC(=O)Nc1nc2ccccc2n1Cc1ccc(C)cc1 | 15.3% (inactive) | 15.5%
Cc1nnc(SCC(=O)N2c3ccccc3C(C)(c3ccc(Cl)cc3)CC2(C)C)s1 (stereo not drawn) | 68.9% (active) | 10.2%
COC(=O)Cc1ccc(Oc2ncc(C(F)(F)F)cc2Cl)cc1 | 13.6% (inactive) | 17.5%
CCN1CCN(CCNC(=O)c2ccc(/C=C3/Sc4ccccc4N(Cc4cccc(C)c4)C3=O)cc2)CC1 | 83.7% (active) | 59.2%
CCNC(=S)N(CCc1c(C)[nH]c2ccc(C)cc12)Cc1ccco1 | 22.5% (inactive) | -3.3%
N/C(=N\OC(=O)CCCC(=O)O)c1ncc(C(F)(F)F)cc1Cl | 9.89% (inactive) | 9.98%
Cc1c(C(=O)N2CCOCC2)[nH]c2ccc(OCc3ccccc3)cc12 | 14.8% (inactive) | 11.7%
COc1cc(NC(=S)NCCSc2ccc(C)cc2)cc(OC)c1 | 71.4% (active) | 51.4%
O=C(O)CC/C(=N\NC(=O)c1ccc(F)cc1)c1ccc(Br)cc1 | -0.54% (inactive) | 7.09%
Cc1cc(C)cc(C(=O)NC2C(=O)N3C(C(=O)O)=C(CSc4nnc(C)s4)CSC23)c1 (stereo not drawn) | 4% (inactive) | -0.51%
CCN(CCCNC(=O)CSc1cc(=O)n(C)c2cc(Cl)ccc12)Cc1ccccc1 | -10.6% (inactive) | -11.8%
CC[N+]1(CC)CC2=Cc3ccccc3CC2C1 (stereo not drawn) | 0.67% (inactive) | -6.63%
O=C(O)c1ccc(NC(=O)c2cccs2)cc1 | -8.36% (inactive) | 1.63%
O=C(COC(=O)c1ccco1)NCc1ccc(Cl)cc1 | 2.75% (inactive) | -1.13%
Clc1cccc(N=C2NN=C(c3ccc4c(c3)OCCO4)CS2)c1 | 67.3% (active) | 17%
CCc1[nH]nc(C(=O)N2CCCC(CNS(=O)(=O)c3cccs3)C2)c1C (stereo not drawn) | -19% (inactive) | 4.29%

Compound | inhibition [1] | inhibition (mutant strain inhibition)
Clc1ccc(COn2c(-c3ccc(Cl)cc3Cl)nc3ncccc32)cc1 | 73.2% (active) | 48.6%
CC(Sc1nncn1C)C(=O)Nc1cc(C(F)(F)F)ccc1N1CCOCC1 (stereo not drawn) | -29% (inactive) | -7.18%
O=C1CN(C(=O)COC(=O)c2cnc(Cl)c(Cl)c2)c2ccccc2N1 | -3.97% (inactive) | -29.4%
CN1CCN(CCNC(=O)Nc2ccc([N+](=O)[O-])cc2)CC1 | 22.2% (inactive) | 0.87%
Cc1ccc(N(CC(=O)Nc2cccc(N(C)S(C)(=O)=O)c2)S(C)(=O)=O)cc1 | 0.56% (inactive) | -23%
Cc1ccc(S(=O)(=O)N(C)C)cc1NC(=O)COC(=O)C1COc2ccccc2O1 (stereo not drawn) | -0.23% (inactive) | -14.6%
Cc1n[nH]c(=O)n1-c1ccc(C(C)C)cc1 | -5.29% (inactive) | -2.69%
O=S(=O)(c1ccc2c(c1)OCCO2)N1CCc2ccccc21 | -3.01% (inactive) | -8.75%
O=C(Nc1ccc(NC(=O)c2ccco2)c(Cl)c1)c1cccc([N+](=O)[O-])c1 | 2.21% (inactive) | 16.7%
O=[N+]([O-])c1ccccc1N/N=C1\CCc2ccccc21 | -0.84% (inactive) | 3.81%
O=C(NCCOc1ccccc1)c1ccccc1 | 3.33% (inactive) | 5.23%
CC(C)NC(=S)NN=C1CCCCCCCCCCC1 | 69.5% (active) | 53.1%
C/C(=N/Nc1ccc(Cl)cc1)c1cnnc(-c2ccccc2)n1 | 9.51% (inactive) | 20.8%
CCC(C)(C)NC(=O)CN(C(=O)C(=O)Nc1ccc2c(c1)OCCO2)C(C)(C)CC | -7.46% (inactive) | 6.56%
Cc1cc(O)c(NC(=O)c2ccc(C)c([N+](=O)[O-])c2)cc1C | -6.28% (inactive) | -4.47%
CC(=O)N/N=C(\C)c1ccc(Br)cc1Br | 13.2% (inactive) | 10.1%
COCCNC(=O)CCCn1c(=O)c2ccccc2n(Cc2cccc([N+](=O)[O-])c2)c1=O | 5.52% (inactive) | 6.42%
CCOc1cc(N2CCOCC2)c(OCC)cc1NC(=O)C1=NN(c2cccc(C)c2)C(=O)CC1 | -2.98% (inactive) | 16.4%
NS(=O)(=O)c1ccc(NC(=S)NC(=O)c2cccc(Br)c2)cc1 | 11% (inactive) | 20.3%
CSCCC(=O)N1CCCC(CNC(=O)c2ccccc2Cl)C1 (stereo not drawn) | 0.33% (inactive) | -1.81%
CCCCc1nnc(NC(=O)CSc2nc(N)cc(=O)[nH]2)s1 | -9.03% (inactive) | -14.2%
COc1cccc(CNC(=O)Cc2csc(Nc3nc(=S)[nH]c4ccccc34)n2)c1 | 2.48% (inactive) | 7.91%
